In PubChem BioAssay AID1159580 (chemical genetic matrix, 2015):
Hit rate of the full screen: of about 5,500 compounds, about 2,000 (36%) were called active. Roughly 18% stayed inconclusive and do not appear here. Rule as the data show it: active = normalized growth mostly below about 0.91 (no sharp cut-off); inconclusive = no clear call, values can overlap the other calls; inactive = mostly above about 0.92. Some of the results follow.

Assay: chemical genetic growth profiling, strain panel (AID 1159580);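 also: tested at 20 µM; growth read once vehicle control cultures reached saturation at 30 °C; 1 = growth at the plate median or of vehicle wells; lower values mean less growth of the strain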
Conditions: S. cerevisiae deletion strains, growth OD

Measured: normalized growth

C#CCOC(=O)C1=CCCN(C)C1
inactive: locus YAL013W, strain DEP1, active compounds read low 1.01 | locus YAL040C, strain CLN3, active compounds read low 1.02 | locus YDR363W, strain ESC2, active compounds read low 0.986 | locus YER002W, strain NOP16, active compounds read low 1.03 | locus YGR078C, strain PAC10, active compounds read low 1.01 | locus YGR229C, strain SMI1, active compounds read low 1.01 | locus YMR263W, strain SAP30, active compounds read low 1 | locus YMR307W, strain GAS1, active compounds read low 0.959 | locus YNL153C, strain GIM3, active compounds read low 1.03 | locus YNL175C, strain NOP13, active compounds read low 1.01 | locus YNL197C, strain WHI3, active compounds read low 0.99 | locus YNL224C, strain SQS1, active compounds read low 0.998 | locus YNL322C, strain KRE1, active compounds read low 1 | locus YOR083W, strain WHI5 (second series), active compounds read low 1

CC(C)(N)Cc1ccccc1
inactive: locus YHR030C, strain SLT2, active compounds read low 1.02 | locus YHR079C, strain IRE1, active compounds read low 1.02 | locus YJL095W, strain BCK1, active compounds read low 1 | locus YJR066W, strain TOR1, active compounds read low 0.947 | locus YLR113W, strain HOG1, active compounds read low 0.965 | locus YNL183C, strain NPR1, active compounds read low 0.937 | locus YOR231W, strain MKK1, active compounds read low 1.01 | locus YPL256C, strain CLN2, active compounds read low 1.03
